From the supplement of paper PMC8728848
About 410 targets per protein were measured; listed, in parts, are those with the strongest signals and a random draw of the rest.

Tests used:
Assay in all cases: glycan array binding signal (z-score within array); higher = stronger binding
Details in all cases: glycan notation: IUPAC condensed, linker removed
Gal3S6S(b1-4)GlcNAc6S = biological target: Gal3S6S(b1-4)GlcNAc6S
Outline: (§1)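 Glycan array data came from 3228 arrays in the Consortium for Functional Glycomics database, and only arrays with an available protein sequence were kept. Glycan names were put into IUPAC-condensed notation, and columns mapping to the same glycan were averaged. The binding signal is a within-array Z-score, averaged across arrays of one protein sequence run at different concentrations or buffers and across linkers. A negative Z-score can be read as non-binding.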

Gal4S6S(b1-4)GlcNAc = biological target: Gal4S6S(b1-4)GlcNAc
Outline: as §1

Gal6P(b1-4)GlcNAc = biological target: Gal6P(b1-4)GlcNAc
Outline: as §1

[1] = biological target: GlcNAc(b1-2)Gal(b1-3)GalNAc
Outline: as §1

[2] = biological target: GlcNAc(b1-2)[GlcNAc(b1-4)]Man(a1-3)[GlcNAc(b1-2)Man(a1-6)]Man(b1-4)GlcNAc(b1-4)GlcNAc
Outline: as §1

[3] = biological target: GlcNAc(b1-3)Gal(b1-4)GlcNAc(b1-3)Gal(b1-4)GlcNAc(b1-3)Gal(b1-4)GlcNAc(b1-2)[GlcNAc(b1-3)Gal(b1-4)GlcNAc(b1-3)Gal(b1-4)GlcNAc(b1-3)Gal(b1-4)GlcNAc(b1-6)]Man(a1-6)[GlcNAc(b1-3)Gal(b1-4)GlcNAc(b1-3)Gal(b1-4)GlcNAc(b1-3)Gal(b1-4)GlcNAc(b1-2)Man(a1-3)]Man(b1-4)GlcNAc(b1-4)[Fuc(a1-6)]GlcNAc
Outline: as §1

GlcNAc(b1-3)Man = biological target: GlcNAc(b1-3)Man
Outline: as §1

[4] = biological target: GlcNAc(b1-3)[GlcNAc(b1-6)]GalNAc
Outline: as §1

[5] = biological target: Man(a1-3)[Man(a1-6)]Man(b1-4)GlcNAc(b1-4)GlcNAc
Outline: as §1

[6] = biological target: Neu5Ac(a2-3)Gal(b1-3)GalNAc(b1-4)Gal(b1-4)Glc
Outline: as §1

[7] = biological target: Neu5Ac(a2-3)Gal(b1-3)GalNAc(b1-4)[Neu5Ac(a2-3)]Gal(b1-4)Glc
Outline: as §1

[8] = biological target: Neu5Ac(a2-3)Gal(b1-3)GalNAc6S
Outline: as §1

[9] = biological target: Neu5Ac(a2-3)Gal(b1-3)GlcNAc(b1-2)[Neu5Ac(a2-3)Gal(b1-3)GlcNAc(b1-4)]Man(a1-6)[Neu5Ac(a2-3)Gal(b1-3)GlcNAc(b1-2)Man(a1-3)]Man(b1-4)GlcNAc(b1-4)GlcNAc
Outline: as §1

[10] = biological target: Neu5Ac(a2-3)Gal(b1-4)GlcNAc(b1-2)Man
Outline: as §1

[11] = biological target: Neu5Ac(a2-3)Gal(b1-4)GlcNAc(b1-3)GalNAc
Outline: as §1

[12] = biological target: Neu5Ac(a2-3)Gal(b1-4)GlcNAc(b1-6)[Gal(b1-3)]GalNAc
Outline: as §1

[13] = biological target: Neu5Ac(a2-3)Gal(b1-4)[Fuc(a1-3)]GlcNAc
Outline: as §1

[14] = biological target: Neu5Ac(a2-6)Gal(b1-4)GlcNAc(b1-2)Man(a1-3)Man(b1-4)GlcNAc(b1-4)GlcNAc
Outline: as §1

[15] = biological target: Neu5Ac(a2-6)Gal(b1-4)GlcNAc(b1-2)Man(a1-3)[GlcNAc(b1-4)][Neu5Ac(a2-6)Gal(b1-4)GlcNAc(b1-2)Man(a1-6)]Man(b1-4)GlcNAc(b1-4)GlcNAc
Outline: as §1

[16] = biological target: Neu5Ac(a2-6)Gal(b1-4)GlcNAc(b1-2)Man(a1-3)[Man(a1-6)]Man(b1-4)GlcNAc(b1-4)GlcNAc
Outline: as §1

[17] = biological target: Neu5Ac(a2-6)Gal(b1-4)GlcNAc(b1-3)Gal(b1-4)GlcNAc
Outline: as §1

[18] = biological target: Neu5Ac9Ac(a2-3)Gal(b1-4)GlcNAc
Outline: as §1

[19] = biological target: Neu5Gc(a2-3)Gal(b1-3)GlcNAc
Outline: as §1

[20] = biological target: Neu5Gc(a2-3)Gal(b1-4)[Fuc(a1-3)]GlcNAc
Outline: as §1

B1: Cp ZmpB (Clostridium perfringens), Q0TR08 (protein)
chain: MNKRKIAAIILATMITNLSATTIDVLAQELNTKNNSKVEVSHDDESHQARVSKFDLYNSDKLDAYNQEFQVSRSNIKSINNNGGKYNSSTIDKAIDGNLETHWETGKPNDANFTNEVVVTFNEITNIDRIVYSARRDSARGKGFAKEFEIYASLKDEGDDFNLVSSGEYTESTRDLVEIKFNPTDFKRLKFKFKKADQNWASAAEFMFYKEDKLNEKFNGLFTDSSMNKVSEEFNTLEKLNAFENELKDHPIYDLYKEGLNNARAILTETSENPTKATLGQITYNLNDDYNNQYRMPYKNIKAIKNNGRHYAAQNIEKAIDNDVNTYWETGTLNSSSFNNEVEVEFNDLVTLDRIVYGSRQSDLKGFAEEVYIYASRTSKGDTYKLVATGAHEATKGLVEAKFEPTEFKRVKFKFKKSKQNSATLNELMFYKPDEVYSSIPKLFTDGTMSELSEEFNSLEKINAFKEKAKNHPLYNDFNETIELAESLISNPRKEDVLELEMRGDSISEAKKRKVWNFQDWQITGLSARAGDKITVYVDVAEGDPTPTLLYKQSLTQHGGATSFQLKPGKNEITIPEINYESNGIPKDVIQGGDLFFTNYKSDSQKRAPKVRIEGASKYPVFILGKSDENEVMKELEAYVEKIKAEPKTTPNIFAVSSNKSLEFVQATYALDWYKKNNKTPKYTAEQWDQYIADAMGFWGFDNSKDVNSDFNFRIMPMVKNLSGGAFMNAGNGVIGIRPGNQDAILAANKGWGVAHELGHNFDTGGRTIVEVTNNMMPLFFESKYKTKTRITDQNIWENNTYPKVGLDDYSNNELYNKADSTHLAQLAPLWQLYLYDNTFYGKFERQFRERDFGNKNREDIYKSWVVAASDAMELDLTEFFARHGIRVDDKVKEDLAKYPKPDKKIYYLNDLAMNYKGDGFTENAKVSVSTSGSNGNIKLSFSVDDENKDNILGYEIRRDGKYVGFTSNDSFVDTKSNLDEDGVYVVTPYDRKLNTLNPIEVNALQPTLSVNPVITLALGEEFNEEEYIVAKDIKGNSLSESVKVKSSNVNTSKVGEYEVLYSLEDSKGNEYTKTSKVNVVSRKEYMSDLTPKQSSNGWGTVRKDKSISGGVIGLTRDGDFVDYNKGLGLHSNAEYVYDLEGKDYDYFESYVGVDKAMSSRPASSVIFKVLVDGEEKFNSGVMRSTTPQKYVKVDVKNAKELKLIVNDAGDGDSSDHASFGDAKLATLSSKPIIKGENLAYSMDEKVDLMKGITATDIEDGNITSKVQIKSSDFVEGKSGIFTVVYSVTDSDGLTSECSRTIAVTDKETQLSDLNWKSATIGSGSVRKDRAVSGNQIRLLNEDNSVETFAKGIGTHSYSEIVYNSEGYDIFDTWVGIDRHVADKKVSSVKFKVYVDGELKAETDVMRIDTPKKRLVVDVRNSKEIKLVVDVADNGNNWDHADWADAKFRNLAEYDASELNKAIEEAKKLDLNNYTEESSEALKNAISKGEEALLSKDKETINSALEELNKEMNSLVKVDLNAVINIPDKYLLKSIQNQLNKTGDITLGDMYSLTTLTLSGVEDLTGLENAKNLETLNMDYNEVKDLRPLSKLKKLNTLNAQEQFIAAGELKPSNGKVIGDSKVYNREGKNVAKTIRVVDKNGNTILEQDAKDEFTINTKDLSSGLYGVHVLFEDEGFSGVMFYLFNV
- glycan array binding signal (z-score) (Gal3S6S(b1-4)GlcNAc6S): 1.17
- glycan array binding signal (z-score) (Gal4S6S(b1-4)GlcNAc): 0.461
- glycan array binding signal (z-score) (Gal6P(b1-4)GlcNAc): -0.373
- glycan array binding signal (z-score) [1]: 2.81
- glycan array binding signal (z-score) [2]: 1.11
- glycan array binding signal (z-score) [3]: -0.173
- glycan array binding signal (z-score) (GlcNAc(b1-3)Man): 0.057
- glycan array binding signal (z-score) [4]: -0.207
- glycan array binding signal (z-score) [5]: -0.046
- glycan array binding signal (z-score) [6]: 0.164
- glycan array binding signal (z-score) [7]: 1.03
- glycan array binding signal (z-score) [8]: -0.457
- glycan array binding signal (z-score) [9]: 0.01
- glycan array binding signal (z-score) [10]: 0.151
- glycan array binding signal (z-score) [11]: -0.142
- glycan array binding signal (z-score) [12]: 1.22
- glycan array binding signal (z-score) [13]: 0.096
- glycan array binding signal (z-score) [14]: -0.151
- glycan array binding signal (z-score) [15]: -0.267
- glycan array binding signal (z-score) [16]: -0.365
- glycan array binding signal (z-score) [17]: 1.03
- glycan array binding signal (z-score) [18]: 1.71
- glycan array binding signal (z-score) [19]: -0.326
- glycan array binding signal (z-score) [20]: 2.05
